Results on 53 compounds are retold here after PubChem BioAssay AID1851 (National Center for Advancing Translational Sciences (NCATS), 2009).

Among all 16,000 compounds or so, about 5,800 (36%) were called active. Roughly 23% stayed inconclusive and do not appear here. The list shows a part of the results. Unmarked numbers belong to inactive results. Calls come from the whole dose curve; as a rule, active = well fitted curve in the direction sought with a large enough effect; inconclusive = small, poorly fitted or top-dose-only effect, or effect the other way; inactive = no such curve, though single readings can be large or run the other way.
% is set by controls: 0 for no effect and ±100 for the full control effect.

Sequence of Cytochrome P450 2C19 (Homo sapiens) (P33261 whole entry, looked up): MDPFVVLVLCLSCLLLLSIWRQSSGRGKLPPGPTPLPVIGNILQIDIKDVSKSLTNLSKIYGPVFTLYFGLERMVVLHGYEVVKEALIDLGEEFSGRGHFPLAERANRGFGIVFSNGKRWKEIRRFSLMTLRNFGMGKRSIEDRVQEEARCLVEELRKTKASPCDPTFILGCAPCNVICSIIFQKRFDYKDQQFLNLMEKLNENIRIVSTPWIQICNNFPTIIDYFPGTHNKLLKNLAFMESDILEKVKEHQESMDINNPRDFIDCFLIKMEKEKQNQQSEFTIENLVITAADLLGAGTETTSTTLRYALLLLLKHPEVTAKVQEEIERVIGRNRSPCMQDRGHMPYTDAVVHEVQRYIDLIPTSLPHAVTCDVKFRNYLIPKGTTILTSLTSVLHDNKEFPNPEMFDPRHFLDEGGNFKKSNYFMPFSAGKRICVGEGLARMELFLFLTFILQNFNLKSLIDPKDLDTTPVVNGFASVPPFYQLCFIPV

The experiment concerns the target Cytochrome P450 2C19 (Homo sapiens) (UniProt P33261). In words: Cytochrome panel assay with activity outcomes. To be noted: recombinant CYP, pro-luciferin dealkylation, luminescence, p450-cyp2c19; series mostly up to 57.1 µM; activity, negative = inhibition: at the top concentration.
A word on the AC50: it is the concentration giving half of the maximal activity seen. As for `Cc1cccc(CNc2ncnc3ccc(-c4c(C)noc4C)cc23)c1`, the concentration at half-maximal activity (AC50) was 5.01 µM (active).
On the same count and under the same terms, in the case of `CC(C)CC(C(=O)NCC1CCCO1)N(C(=O)Cn1nnc(-c2ccc(F)cc2)n1)c1cccc(C(F)(F)F)c1` (stereo not drawn) it was 3.55 µM (active).
Take `Cc1ccc(NC(=O)CN2C(=O)N/C(=C/c3ccc(C)o3)C2=O)cc1`: the “activity, negative = inhibition” value is -3.63%.
The same measure, in the same setting: with `CCOC(=O)/C(C(N)=NCCCO)=C(/O)c1ccccc1` the figure was -17.8%.
As to `Cc1ccnc(N)c1`, the “activity, negative = inhibition” value is -27.7%.
On the same count and under the same terms, in the case of `COCCNc1nc(-c2ccccc2C)nc2ccccc12` it was -15.5%.
Consider `Cc1ccc(NC(=O)Nc2ncccc2C)cc1`, for which the AC50 is 15.8 µM (active).
Consider `Cc1oc(-c2ccccc2F)nc1CS(=O)(=O)CC(=O)NCCCN(C)C1CCCCC1`, for which the “activity, negative = inhibition” value is -9.67%.
In the case of `N#Cc1c(-c2cccs2)nc(SCC(=O)c2cccs2)[nH]c1=O`, the AC50 is 15.8 µM (active).
In the case of `COc1ncc2nc(-c3ccccc3)c(=O)n(C)c2n1`, the AC50 entry is “inactive”.
Consider `COc1ccc(Nc2ncc3nc(-c4cccs4)c(=O)n(Cc4cccc(OC)c4)c3n2)cc1`, for which the “activity, negative = inhibition” value was -33%.
`N#Cc1cc(N)ccc1Sc1ccc(Cl)cc1`: the AC50 is 3.16 µM (active).
As to `CCOC(=O)C(NC(C)=O)C(OC(C)=O)c1cccc(N(CCO)CCO)c1` (stereo not drawn), the “activity, negative = inhibition” value was -8.77%.
Same read-out and setting: in the case of `COc1ncc2nc(-c3cn(C)c4ccccc34)c(=O)n(-c3ccccc3)c2n1` it was 9.08%.
For `COCCCNC(=O)c1c(N)n(/N=C/c2ccccn2)c2nc3ccccc3nc12`, the AC50 is 10 µM (active).
On the same count and under the same terms, in the case of `COc1ccc(Oc2c(C=O)c3ccccc3n2C)cc1` it was 2.82 µM (active).
Regarding `Cc1ccccc1-c1nc(N(C)C)c2ccccc2n1`, the AC50 is 20 µM (active).
Still for that read-out and setting: in the case of `C(=N\Nc1nc(Nc2ccccc2)nc(N2CCOCC2)n1)/c1c[nH]c2ccccc12` it was 8.91 µM (active).
Take `O=C(N/N=C/c1cc([N+](=O)[O-])ccc1N1CCNCC1)c1ccc([N+](=O)[O-])cc1`: the “activity, negative = inhibition” value was -15.8%.
Same read-out and setting: in the case of `NC(=O)C1(N2CCCCC2)CCN(C(=O)c2ccc(-n3cnnn3)cc2)CC1` it was -7.9%.
Turning to `O=C(NCCN1CCCCC1)c1ccc(I)cc1`, the “activity, negative = inhibition” value was -38.6%.
Consider `O=C(Cc1ncc(C(F)(F)F)cc1Cl)Nc1cccc(Br)c1`, for which the AC50 was 2.82 µM (active).
As for `COc1ccc(C2=NOC(C(=O)N3CCCc4ccccc43)C2)cc1` (stereo not drawn), the AC50 is 15.8 µM (active).
Consider `COCCn1c(=O)c(-c2ccc(Cl)cc2)nc2cnc(N3CCOCC3)nc21`, for which the “activity, negative = inhibition” value is -5.7%.
Same read-out and setting: with `CC(C)CN(CC#N)CC(C)C` the figure was 2.34% [at 11.4 µM]; with `CC(C(=O)Nc1cccnc1)N1C(=O)C2C3C=CC(C3)C2C1=O` (stereo not drawn), 18.2%.
Consider `Cc1ccc2nc(Cc3ccc(N)cc3)[nH]c2c1`, for which the concentration at half-maximal activity (AC50) was 3.55 µM (active).
Still for that read-out and setting: in the case of `COCCn1c(=O)c(CCc2ccccc2)nc2cnc(Oc3cccc(Cl)c3)nc21` it was 15.8 µM (active); in that of `CC1=CC(=C2C(=O)c3ccccc3C2=O)C=C(C)O1`, 25.1 µM (active).
`CN(C)C(=O)c1ccc(-c2cc(NCc3cccnc3)ncn2)cc1`: the “activity, negative = inhibition” value is 6.59%.
On to `Cc1ccccc1-c1nccc(NCCN2CCOCC2)n1`, for which the AC50 is 10 µM (active).
The same measure, in the same setting: in the case of `CCOc1ccc(OCc2ccc(C(=O)N3CCc4ccccc4C3)o2)cc1` it was 5.62 µM (active); in that of `Cc1cccc(CCNc2nc3ccccc3n3nnnc23)c1`, 1.58 µM (active).
As for `O=C(Oc1ccccc1)N1CCC2(CCCN(c3ccccc3)C2)CC1`, the AC50 was 15.8 µM (active).
In the case of `CCOC(=O)c1cnc2c(cnn2CC)c1NN=C(C)C`, the “activity, negative = inhibition” value was -4.89%.
For `CN1C(=O)c2ccccc2C(C(=O)O)C1c1cn(C)c2ccccc12` (stereo not drawn), the “activity, negative = inhibition” value was -28.2%.
As for `Cn1cccc1C(=O)N1CCC2(CCN(C(=O)Nc3ccccc3)CC2)CC1`, the “activity, negative = inhibition” value was -13.8%.
Same read-out and setting: in the case of `CC1(C)OCC([C@H](O)C2=CCCCC2=O)CO1` it was 2.21% [at 11.4 µM]; in that of `Cc1cc2c(c(=O)o1)[C@H](O)[C@H]1O[C@@H]1C2=O`, -43.4% [at 11.4 µM].
Consider `CC(C)(N)C(=O)N[C@@H]1C(=O)N2[C@@H]1SC(C)(C)[C@H]2C(=O)O`, for which the activity, negative = inhibition is 2.03% [at 11.4 µM].
In the case of `COc1cc2nc(SCc3ccc(Cl)cc3Cl)n(Cc3cccs3)c(=N)c2cc1OC`, the AC50 is 2.51 µM (active).
Regarding `CCOC(=O)c1c(-c2cccc(C)c2)csc1NC(=O)c1c(-c2ccccc2)noc1C`, the “activity, negative = inhibition” value was -30%.
The same measure, in the same setting: in the case of `CCCCc1c2ccccc2nc2[nH]c3ccccc3c12` it was -4.3%.
On the same count and under the same terms, with `CCOC(=O)c1[nH]c2cc(OC)c(OC)cc2c1NC(=O)c1nonc1C` the figure was -17.1%; with `CC(C)CN1CCCC2(CCN(C(=O)c3cccn3C)CC2)C1`, 23.7%.
In the case of `COCCn1c(=O)c(-c2ccc(F)cc2)nc2cnc(N(C)C)nc21`, the “activity, negative = inhibition” value is -11.5%.
For `O=[N+]([O-])c1ccc(/C=N/N/C(=N/c2ccccn2)c2ccccn2)cc1`, the concentration at half-maximal activity (AC50) is 28.2 µM (active).
On the same count and under the same terms, in the case of `CCOc1ccc(-n2c(SCC(=O)Nc3ccccc3C)n[nH]c2=O)cc1` it was 5.62 µM (active).
For `O=C(NCC1CCCO1)c1nn2c(c1Cl)NC(c1ccc(F)cc1)CC2C(F)(F)F` (stereo not drawn), the “activity, negative = inhibition” value is -14.1%.
Turning to `COc1ccc(-c2nnn(CC(=O)NCCc3c[nH]c4ccccc34)n2)cc1OC`, the AC50 was 8.91 µM (active).
Regarding `FC(F)(F)c1nc(N2CCCC2)ncc1-c1nnnn1-c1ccccc1`, the half-maximal activity concentration (AC50) was 0.631 µM (active).
Take `COc1cccc(-c2cc(C(F)(F)F)nc(N3CCOCC3)n2)c1`: the AC50 was 25.1 µM (active).
Consider `CCC(C)NC(=O)c1c(C)cc(=O)oc1C` (stereo not drawn), for which the “activity, negative = inhibition” value was 41.3%.
